hgDAF-12 ag: hgDAF-12 agonism, primary luciferase screen; HEK293 GAL4-hgDAF12 UAS-luciferase reporter, agonist luminescence; normalized to butyrate control; activation, % at 6.8 µM; 1.8% of 370,000 active; AID 687014;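 active = activation above a cutoff set at the mean of all screened compounds plus 3 SD, cut at about 10% in these data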
DAX1 inh-1: DAX1 (NR0B1) inhibition, primary screen; HEK293T StAR-luciferase reporter, SF-1/DAX-1 repression relief; inhibition, % at 6.8 µM; 1.1% of 370,000 active; AID 652010;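 active = inhibition above the mean over all tested compounds plus 3 SD, cut at about 3.6% in these data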;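 note: higher inhibition means more luminescence from relief of DAX-1 repression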
DAX1 inh-2: inhibits human nuclear receptor DAX1. P51843. HEK293 Gal4-DAX1 luciferase reporter, luminescence. inhibition, % at 6.75 µM. 0.99% of 340,000 active. AID 504766;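 active = inhibition above the mean over all tested compounds plus 3 SD, cut at about 4.2% in these data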;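 note: inhibition shows as a rise in luminescence from relieved DAX1 repression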
Target sequence (P51843 207-470 limits assumed): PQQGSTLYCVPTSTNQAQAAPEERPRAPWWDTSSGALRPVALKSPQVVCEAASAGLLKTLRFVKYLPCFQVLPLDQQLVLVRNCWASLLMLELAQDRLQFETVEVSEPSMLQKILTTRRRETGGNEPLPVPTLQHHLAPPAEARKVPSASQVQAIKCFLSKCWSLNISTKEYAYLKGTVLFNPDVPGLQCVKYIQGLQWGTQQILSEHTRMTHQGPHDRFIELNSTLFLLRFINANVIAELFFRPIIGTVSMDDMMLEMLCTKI
hcDAF12 agonist: H. contortus DAF-12 activation, primary screen; HEK293 hcDAF-12 lit1-tk-luc reporter, luminescence; 0% DMSO, 100% Δ7-dafachronic acid; activation, % at 6.8 µM; 1.4% of 370,000 active;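 active = activation above the mean of all tested compounds plus 3 SD, cut at about 5.5% in these data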
ssDAF12 agonist: S. stercoralis DAF-12 activation, primary screen; HEK293 ssDAF-12/GRIP1 lit1-tk-luc reporter, luminescence; % of 3 µM dafachronic acid response; AID 652126; 1% of 370,000 active; activation, % at 6.8 µM;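 active = activation above the mean over all tested compounds plus 3 SD, cut at about 0.9% in these data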
Numbers stand for hits; n = inactive; x = not tested or not shown. Only some compounds are listed: those with a hit (about 4.1% of all), similar ones and a draw of the others.

SMILES | hgDAF-12 ag | DAX1 inh-1 | DAX1 inh-2 | hcDAF12 agonist | ssDAF12 agonist
C(=C\c1ccccn1)/c1ccncc1 | n | n | n | n | n
O=C(Cn1cc(C(F)(F)F)ccc1=O)N1CCc2ccccc2C1 | n | n | n | n | 1.0
CCC(CO)Nc1ccn2nc(-c3cccc(Cl)c3)cc2n1 (configuration not stated) | 13 | 3.9 | x | n | n
CC(C)c1ccc(C(=O)Nc2cccnc2)cc1 | 10 | n | n | n | n
Cc1ccc2c(c1)c1c3n2CCN(CCC#N)C3CCC1 (configuration not stated) | n | n | 4.5 | n | n
Cc1cc(C)nc(N/C(=N\S(=O)(=O)Cc2ccccc2)Nc2ccc(F)c(Cl)c2)n1 | n | n | n | n | n
Cc1ccc(NC(=S)NNC(=O)CSc2nnc(SCc3cccc4ccccc34)s2)cc1 | n | n | x | n | n
COc1ccccc1NC(=O)NC(N)=O | n | n | 4.3 | n | n
O=C(NN=C1CCCC1)c1ccn[nH]1 | 12 | n | n | n | n
O=c1[nH]ncc(N/N=C\c2cccnc2)c1Cl | n | n | 5.2 | n | n
CC1Cc2ccccc2N1C(=O)CO/N=C/c1ccccc1OC(F)F (configuration not stated) | n | n | n | n | n
COC(=O)C1=CN(c2ccc(OC)cc2)C(N)=C(C#N)C1c1ccccc1F (configuration not stated) | n | 3.8 | x | n | n
COc1cccc(C(NC(C)=O)c2nc(-c3cccc(NC(C)=O)c3)cs2)c1 (configuration not stated) | n | n | x | n | n
CC(=O)C[C@H](O)CC(=O)[C@@H]1OC(=O)CCCCCCCCc2ccccc21 | n | n | n | n | n
CCNc1sc(C(=O)c2cccs2)c(N)c1-c1nc2ccccc2s1 | n | n | n | n | n
COC(=O)c1ccc(Oc2nc(C(N)=O)cc(-c3ccccc3)n2)cc1 | n | n | n | n | n
CCOC(=O)Nc1ccc2nc(N3CCCCCC3)sc2c1 | 11 | n | n | n | n
COCc1cc(N2CCNC[C@@H]2C)ccc1N1CCN(Cc2ccccc2)[C@H](C)C1 | n | n | x | n | n
Cc1ccc(-c2nc3ccccc3[nH]2)cn1 | n | n | n | n | n
O=C(CNC1CCCCCC1)c1cccs1 | n | n | n | n | n
CN(CCc1ccccn1)C(=O)Cn1nc(-c2ccccc2)ccc1=O | n | n | x | n | n
CCN1C(=NCc2ccc(OC)cc2)N[C@@H](c2ccccc2)[C@H](C(=O)OC)[C@H]1C | n | n | n | n | n
CC(=O)COC(=O)C1CCN(S(=O)(=O)c2cc([N+](=O)[O-])ccc2Cl)CC1 | n | n | 4.3 | n | n
O=C(Nc1ccc2c(c1)OCO2)c1ccc2sc([C@@H]3O[C@H](CO)[C@@H](O)[C@H]3O)nc2c1 | n | n | x | n | n
CCN(CC)S(=O)(=O)c1cc(NC(=O)[C@@H](NC(N)=O)C(C)C)ccc1C | n | n | n | n | n
SMILES | hgDAF-12 ag | DAX1 inh-1 | DAX1 inh-2 | hcDAF12 agonist | ssDAF12 agonist
CS(=O)(=O)c1ccc2nc(NC(=O)Nc3ccc(Cl)c(Cl)c3)sc2c1 | n | n | n | n | 1.9
COc1ccccc1N1CCN(C(=O)c2oc3c(c2C)C(=O)CC(C)(C)C3)CC1 | n | n | n | n | n
O=S1(=O)CC(O)C(Nc2ccccc2)C1 (configuration not stated) | n | n | n | n | n
c1ccc2c(c1)Nc1cc3ccccc3cc1S2 | n | n | n | 6.5 | n
Cc1ccc2nc(C3CCCCC3)c(CC(C)(C)C)n2c1 | n | n | x | n | n
Cc1ccc(NC(=O)C2CCCN(c3ncccn3)C2)cc1F (configuration not stated) | 12.2 | n | n | n | n
C/C(=N\NC(=O)c1nn(C)cc1Br)c1ccncc1 | n | n | 7.6 | n | n
Cc1ccc(CNC(=O)C(OC(=O)c2cccs2)C(C)C)cc1 (configuration not stated) | n | n | 4.6 | n | n
Cc1ccc(NC(=O)Nc2cnccn2)cc1 | n | 4.3 | n | n | n
COc1ccc(S[C@]2(C(=O)N3CCN(c4ncccn4)CC3)CC(=O)N(c3ccc(Cl)cc3)[C@@H]2c2ccc(OC)cc2)cc1 | n | n | x | n | n
Cc1ccc(S(=O)(=O)n2ccc(-c3c(-c4ccc(Cl)cc4)noc3C)n2)cc1 | n | n | x | n | n
COC(=O)C1CN(Cc2ccc(OC)cc2)CCS(=O)(=O)N1Cc1ccc(C(F)(F)F)cc1 (configuration not stated) | n | n | x | n | n
COC(=O)c1ccc(NC(=O)Nc2ccc3c(c2)nc(C)n3C)cc1 | n | n | n | n | n
Cc1ccc(C)c(OCc2cc(C(=O)NC(C)c3cnn(C)c3)no2)c1 (configuration not stated) | n | n | n | n | n
C[C@@H]1C(=O)N2N=Cc3cc4ccccc4cc3[C@H]2N2N=Cc3cc4ccccc4cc3[C@@H]12 | n | n | x | n | n
Cc1cc(C)c2c(N)c(C(=O)Nc3ccc([N+](=O)[O-])cc3)sc2n1 | n | n | n | n | n
COC(=O)[C@H]1C[C@@]2(C#N)c3ccccc3N(C(=O)OC(C)(C)C)[C@H]2N1C(=O)OC(C)(C)C | n | n | x | n | n
COc1cccc(CNC(=O)[C@@H]2CCCN2C(=O)[C@@H]2CCCN2C(=O)c2cccc(OC)c2)c1 | n | n | x | n | n
COc1ccc(NC(=O)NCCN2C(=O)C3C4C=CC(C4)C3C2=O)cc1 (configuration not stated) | n | n | 6.0 | n | n
O=C(O)CN1C(=O)CSc2ccccc21 | n | n | n | n | n
Cc1c2ccccc2nc2c(F)c(N(C)C)c(F)c(F)c12 | n | n | n | 5.8 | n
COC(=O)c1cnn(-c2ccc(F)cc2F)c1/C=N/NC(=S)Nc1ccccc1 | n | x | x | n | n
Cc1nnc(NC(=O)Nc2cccc(Cl)c2)s1 | 11.2 | n | n | n | n
COc1ccc(NC(=O)c2cc(C3CCCCN3S(=O)(=O)Cc3ccccc3)on2)cn1 (configuration not stated) | 11 | n | x | n | n
Cc1ccc(-c2onc3ccc(C=O)cc23)cc1 | 13.0 | n | n | n | n
SMILES | hgDAF-12 ag | DAX1 inh-1 | DAX1 inh-2 | hcDAF12 agonist | ssDAF12 agonist
Cc1ccc2c(c1)CCCN2C(=O)Nc1ccc2c(c1)OCO2 | 12 | n | n | n | 1.6
COc1ccccc1CC(=O)NNS(=O)(=O)c1ccc([N+](=O)[O-])cc1 | n | n | 6.1 | n | n
COc1ccccc1C(=O)Nc1sc2c(c1C(N)=O)CCCC2 | n | n | n | n | 0.9
COc1cccc(C2=NNC(=NCc3ccccc3)SC2)c1 | 13.1 | n | n | n | n
O=Cc1ccc2noc(-c3ccc(Cl)cc3)c2c1 | n | n | n | 6.5 | n
O=c1c(-c2ccccc2)c[nH]n1-c1cccc([N+](=O)[O-])c1 | n | n | 8.3 | n | n
O=C(Nc1ccc(Cl)cc1)c1ccc(OCC2CCCO2)cc1 (configuration not stated) | 12.6 | n | n | n | n
Cc1nc2cc(NC(=O)Nc3cccc([N+](=O)[O-])c3)ccc2n1C | 11.2 | n | n | n | n

Screening results (PubChem)
